# Test results from ChEMBL document CHEMBL3988442, “University of Dundee, Small-Polar-MMV Screening Library” (2021).
# Screen size: about 69,000 compounds; about 1,000 (1.4%) showed an effect of 50% or more. For the sample, strong results were picked, then their nearest neighbours and some compounds at random.
# System: Leishmania donovani
# Experiment: Leishmania intramacrophage assay
# Format: functional, organism-based
# Set-up: scale not given: in the data most compounds retested in dose-response had high values
smiles,measurement,setting,value
O=C(O)C(F)(F)F.c1csc(CN2CCCn3nnc(COCC4CC4)c3C2)n1,Percent Effect,"30.3 µM, […]",52.28%
O=C(O)C(F)(F)F.c1ccc(CN2CCCn3nnc(Cn4cccc4)c3C2)nc1,Percent Effect,"30.3 µM, […]",-22.64%
O=C(O)C(F)(F)F.c1cnc(NCc2nnn3c2CN(Cc2ccco2)CCC3)nc1,Percent Effect,"30.3 µM, […]",-8.13%
COCc1nn(C(C)C)c2c1CCN(Cc1ccc(C)s1)C2.O=C(O)C(F)(F)F,Percent Effect,"30 µM, 30.03 µM",26.5%
Cc1ccc(CN2CCCn3nnc(COCC4CC4)c3C2)s1.O=C(O)C(F)(F)F,Percent Effect,"30 µM, 30.03 µM",16.69%
Cc1ccc(CN2CCCn3nnc(COCCN(C)C)c3C2)s1.O=C(O)C(F)(F)F.O=C(O)C(F)(F)F,Percent Effect,"30.3 µM, […]",66.44%
Cc1ccc(CN2Cc3nnn(C)c3C(COCCN(C)C)C2)s1.O=C(O)C(F)(F)F.O=C(O)C(F)(F)F (centres undefined),Percent Effect,"30 µM, 30.03 µM",25.22%
Cc1ccc(CN2CCc3c(COC(C)C)nn(C)c3C2)s1.O=C(O)C(F)(F)F,Percent Effect,"30.3 µM, […]",54.88%
Cc1ccc(CN2CCc3c(COCC4CC4)nn(C)c3C2)s1.O=C(O)C(F)(F)F,Percent Effect,"30.3 µM, […]",25.61%
O=C(O)C(F)(F)F.c1ccc(CN2CCCn3nnc(CNc4ncccn4)c3C2)nc1,Percent Effect,"30.3 µM, […]",67.35%
O=C(O)C(F)(F)F.c1csc(CN2CCCn3cnc(COCC4CC4)c3C2)n1,Percent Effect,"30.3 µM, […]",26.9%
Fc1ccc(CN2CCCn3nnc(COCC4CC4)c3C2)cc1.O=C(O)C(F)(F)F,Percent Effect,"30.3 µM, […]",-0.08958%
Cc1ccccc1CN1C[C@@H]2CC[C@H](C1)N(CC1CCC1)C2=O,Percent Effect,"30.3 µM, […]",6.524%
COCc1noc(CN2C[C@H](C3CC3)[C@@H](N(C)C)C2)n1,Percent Effect,"30.3 µM, […]",0.8667%
COCCOCCNS(=O)(=O)C1CS(=O)(=O)c2ccccc21 (centres undefined),Percent Effect,"30.3 µM, […]",-2.938%
O=C(Nc1ccc(F)cc1)C1CNCCN1C(=O)CCc1cccnc1 (centres undefined),Percent Effect,"30.3 µM, […]",21.52%
CC1CN(C)CCN1C(=O)c1ccn(-c2ccc(F)cc2)n1 (centres undefined),Percent Effect,30 µM,12.79%
CN(CCN1CCCCCC1)C(=O)c1cc(CN2CCCC(O)C2)on1 (centres undefined),Percent Effect,"30.3 µM, […]",28.93%
COc1cccc2c1OCCCN(Cc1ccc(C(N)=O)c(=O)[nH]1)C2,Percent Effect,"30.3 µM, […]",18.01%
COc1c(CNCc2ccccc2CN2CCOCC2)c(C)nn1C,Percent Effect,"30.3 µM, […]",15.12%
O=C(CN1CCc2cncnc2C1)NC1CCCCNC1=O (centres undefined),Percent Effect,"30.3 µM, […]",3.811%
Cn1cc(CN2C[C@@H]3COC[C@]3(COCC3CC3)C2)cn1.O=C(O)C(F)(F)F,Percent Effect,"30.3 µM, […]",35.55%
Cn1cc(CN2C[C@H]3CCC[C@@]3(COCC3CC3)C2)cn1.O=C(O)C(F)(F)F,Percent Effect,"30.3 µM, […]",55.4%
Cc1nc(COC[C@@]23CCC[C@@H]2CN(Cc2cnn(C)c2)C3)cs1,Percent Effect,"30.3 µM, […]",33.3%
CN(C)C(=O)CN1CCCC2(CCN(c3ccsc3)C2=O)C1.O=C(O)C(F)(F)F (centres undefined),Percent Effect,"30 µM, 30.03 µM",-2.413%
COCCN1CCCC2(CCN(c3ccsc3)C2=O)C1.O=C(O)C(F)(F)F (centres undefined),Percent Effect,"30.3 µM, […]",-19.62%
O=C(O)C(F)(F)F.O=C1N(c2ccsc2)CCC12CCCN(CC1CC1)C2 (centres undefined),Percent Effect,"30.3 µM, […]",57%
Cc1ccoc1C(=O)N1C[C@@H](OCC2CC2)[C@H]2OCCC[C@H]21,Percent Effect,"30.3 µM, […]",18.9%
Cc1nc(NC(=O)C(C)N(C)Cc2cccc(C#N)c2)sc1C (centres undefined),Percent Effect,"30.3 µM, […]",-18.76%
COc1cccc(CN(C)C(C)C(=O)Nc2nc(C)c(C)s2)c1 (centres undefined),Percent Effect,"30.3 µM, […]",51.15%
Cc1nc(NC(=O)C(C)N(C)Cc2ccc3c(c2)OCO3)sc1C (centres undefined),Percent Effect,"30.3 µM, […]",11.52%
CCN(CC)C1CCN(C(=O)NCc2cccc(-n3ccnc3)c2)C1 (centres undefined),Percent Effect,"30.3 µM, […]",23.85%
Cl.O=C(O)C1(Cc2cccc(-c3cccs3)c2)CCCNC1 (centres undefined),Percent Effect,"30.3 µM, […]",29.13%
Cl.O=C(N1CCCC1)C1(Cc2ccc(-c3cccs3)cc2)CCNC1 (centres undefined),Percent Effect,"30.3 µM, […]",86.38%
Cl.O=C(O)C1(Cc2ccc(-c3cccs3)cc2)CCNC1 (centres undefined),Percent Effect,"30.3 µM, […]",44.48%
O=C(NCc1cc[nH]n1)NCC(O)c1ccc(F)cc1F (centres undefined),Percent Effect,"30 µM, 30.03 µM",9.759%
O=C(c1cnccn1)N1CCCC(C2=Nc3ccccc3S(=O)(=O)N2)C1 (centres undefined),Percent Effect,"30.3 µM, […]",-20.53%
O=C1CCC(=O)N1c1nn(Cc2cccc(F)c2)cc1Cl,Percent Effect,"30.3 µM, […]",-1.051%
CC(C)CN1CC(C(=O)NCCNc2ncccn2)CC1=O (centres undefined),Percent Effect,"30.3 µM, […]",7.647%
COCC(=O)N1CCCn2c(CN3CCCC3=O)nnc2C1,Percent Effect,"30.3 µM, […]",51.47%
COCC(=O)N1CCCn2c(CN3CCCC3)nnc2C1,Percent Effect,"30.3 µM, […]",44.76%
COCC(=O)N1CCCn2c(CN3CCCCC3)nnc2C1.O=C(O)C(F)(F)F,Percent Effect,"30 µM, 30.03 µM",-9.377%
CCOc1ccc(C(=O)NS(=O)(=O)c2cncc(Br)c2)cc1OC,Percent Effect,"30 µM, 30.03 µM",20.52%
CCCN(CCOC)c1nc(C)nc2sccc12,Percent Effect,"30.3 µM, […]",19.01%
CCOCCN(CCOCC)c1nc(C)nc2sccc12,Percent Effect,"30.3 µM, […]",93.26%
COCCN(Cc1sccc1C)c1nc(C)nc2sccc12,Percent Effect,"30.3 µM, […]",13.95%
Cc1nnc(SCCNC(=O)Cn2cnc3ccccc3c2=O)s1,Percent Effect,"30.3 µM, […]",15.09%
Cc1cnc(N2CCC3(CCN(Cc4csc(C)n4)C3=O)C2)nc1.O=C(O)C(F)(F)F (centres undefined),Percent Effect,"30.3 µM, […]",19.08%
COc1cc(N2CCC3(CCN(Cc4csc(C)n4)C3)CC2)ncn1.O=C(O)C(F)(F)F,Percent Effect,"30.3 µM, […]",30.69%
COc1cc(N2CCC3(CCN(Cc4csc(C)n4)C3=O)C2)ncn1.O=C(O)C(F)(F)F (centres undefined),Percent Effect,"30.3 µM, […]",55.45%
COCCCn1c(CN2CCSCC2)cnc1S(=O)(=O)C1CCCC1,Percent Effect,"30.3 µM, […]",17.55%
CCc1nc2n(n1)CC(NCC(=O)Nc1ccc(Cl)cn1)CC2 (centres undefined),Percent Effect,"30 µM, 30.03 µM",11.34%
CC(C)C[C@H](N)COc1cccc(F)c1Oc1ccc(Cl)cc1,Percent Effect,"30.3 µM, […]",96.61%
CC(C)C[C@H](N)COc1cccc(F)c1Oc1cccc(Cl)c1,Percent Effect,"30.3 µM, […]",98.08%
CC(CNS(C)(=O)=O)Oc1cccc(Cl)c1 (centres undefined),Percent Effect,"30.3 µM, […]",6.182%
NCc1ccc(Oc2cccc(Cl)c2Cl)cc1,Percent Effect,"30.3 µM, […]",17.28%
CCCOc1ccccc1C(N)CC(C)C (centres undefined),Percent Effect,"30.3 µM, […]",24.69%
CCOc1ccccc1C(N)CC(C)C (centres undefined),Percent Effect,"30.3 µM, […]",19.23%
CC(C)COc1ccccc1C(N)CC(C)C (centres undefined),Percent Effect,"30.3 µM, […]",23.51%
CC(C)C[C@H](N)COc1cccc(F)c1Oc1ccccc1,Percent Effect,"30.3 µM, […]",56.67%
CNCc1cc(F)ccc1Oc1ccc(Cl)cc1,Percent Effect,"30.3 µM, […]",-3.595%
COc1ccccc1C(N)CC(C)C (centres undefined),Percent Effect,"30.3 µM, […]",3.977%
Cc1ccc(Oc2c(F)cccc2OC[C@@H](N)CC(C)C)cc1,Percent Effect,"30.3 µM, […]",95.01%
CC(CNS(N)(=O)=O)Oc1cccc(Cl)c1 (centres undefined),Percent Effect,"30.3 µM, […]",5.132%
